Compound activity: PubChem, National Center for Advancing Translational Sciences (NCATS)
An excerpt weighted towards active compounds, which were near 19% of everything screened.
DT40 TDP1 no CPT – qHTS for Inhibitors of human tyrosyl-DNA phosphodiesterase 1 (TDP1): qHTS in cells in absence of CPT; 15% of 420,000 active; DT40 Tdp1-/- hTDP1 cells, no CPT, ATP luminescence, 48 h; Potency, µM (top dose mostly 46.2 µM), for inactives: top-dose activity change, negative = growth inhibition, most hits filed as inhibitors; also: nearly all actives have a fitted effect of over 55% in size
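DT40 Tdp1-/-;hTDP1 cells, no CPT (DMSO vehicle only), 400 cells/well; compounds pin-transferred; ≥48 hr, 37 °C; CellTiter-Glo 30 min RT dark, luminescence read.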
KB-3-1 cytotox – kills parental KB-3-1 adenocarcinoma cells. KB-3-1 viability, CellTiter-Glo ATP luminescence, 72 h. Potency, µM (titrated, usually from 46.1 µM), hits mostly cytotoxic. 1.4% of 400,000 active. AID 1347075; also: nearly all actives have a fitted effect of over 60% in size
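KB-3-1 cells, DMEM (no phenol red) + 10% FBS; compound by pin transfer, 72 h, 37 °C. Readout: CellTiter-Glo luminescence after 10 min. Data normalized, curve-fitted.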
HT1080 IDH1KD tx – toxicity to HT-1080 IDH1 knockdown cells (counter line); AID 686971; Potency, µM (highest dose often 46.1 µM), for the others: top-dose activity, negative = toxicity, most hits filed as cytotoxic; HT-1080 IDH1 knockdown viability, ATP luminescence, 48 h; 2% of 360,000 active;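 also: 0% = DMSO wells and -100% = cell-free medium wells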
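Using the IDH1-knockdown HT-1080 line run in the same batch and compound series as the NT line, viability after 48 h at 37 °C was determined by CellTiter-Glo luminescence and expressed as % activity.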
TDP1 cell CPT – DT40-hTDP1 cell growth loss with CPT | chicken DT40 Tdp1-/-;hTDP1 cells + 20 nM CPT, ATP luminescence, 48 h | Potency, µM (doses to about 46.2 µM), without a hit: at the top dose activity change, negative = growth inhibition, actives largely listed as inhibitors | 12% of 420,000 active | AID 686979; also: nearly all actives have a fitted effect of over 55% in size
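Chicken DT40 Tdp1-/- cells complemented with human TDP1, 400 cells/well, exposed to compounds plus 20 nM camptothecin for at least 48 h at 37 C; viability read as ATP content by CellTiter-Glo luminescence.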
KB-V1 cytotox – kills drug-selected multidrug resistant KB-V1 cells; 3.4% of 400,000 active; KB-V1 MDR cells viability, CellTiter-Glo, 72 h; Potency, µM (top dose mostly 46.1 µM), usual class: cytotoxic; AID 1347076; also: nearly all actives have a fitted effect of over 60% in size
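Following 72 h at 37 degrees C with compound, KB-V1 cell viability was read by CellTiter-Glo luminescence, medium being phenol-red-free DMEM plus 10% FBS; concentration-response parameters came from normalized, curve-fitted qHTS data.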
HT1080NT lethal – kills 2HG-producing HT-1080-NT fibrosarcoma cells. 1.6% of 360,000 active. HT-1080-NT fibrosarcoma viability, CellTiter-Glo ATP luminescence, 48 h. Potency, µM (titrated, usually from 46.1 µM), without a hit: at the top dose activity, negative = less viability, actives largely listed as cytotoxic;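 also: NT is the 2HG producing partner of a matched IDH1 knockdown line; 0% = DMSO-treated cells and -100% = media-only wells without cells; nearly all actives have a fitted effect of over 55% in size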
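Viability of the 2HG-overproducing fibrosarcoma line after 48 hours of compound exposure at 37 degrees C was determined by luminescence with CellTiter-Glo, and concentration-effect curves were then fitted and categorized.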
* hit, by the source's call. Calls follow the shape of the dose curve; as a rule, active = well fitted curve in the direction sought with a large enough effect; inconclusive = small, poorly fitted or top-dose-only effect, or another doubt; inactive = no such curve, though single readings can be large; an effect the other way counts as inactive or inconclusive. Unless noted, % is scaled to controls: 0 for no effect and ±100 for the full control effect; potency is read from the fitted curve at half-maximal effect.

Screening COc1cc(OC)cc(C(=O)NC(=S)Nc2ccc(N3CCCC3)cc2)c1 returned DT40 TDP1 no CPT 8.2µM*, KB-3-1 cytotox inactive, HT1080 IDH1KD tx -3%, TDP1 cell CPT 15µM*, KB-V1 cytotox inconclusive and HT1080NT lethal -4%.
For CCCN(CCC)c1ccc(/C=C/c2ccc3cc(OCC)ccc3n2)cc1 the results were DT40 TDP1 no CPT 23µM*, KB-3-1 cytotox inactive, HT1080 IDH1KD tx 15%, TDP1 cell CPT inconclusive, KB-V1 cytotox inactive and HT1080NT lethal 8%.
`CCNC(=O)C1CCCN(C(=O)c2c(-c3ccccc3)noc2C)CC1` (centres undefined) gave DT40 TDP1 no CPT 2%, KB-3-1 cytotox inactive, HT1080 IDH1KD tx 3%, TDP1 cell CPT -5%, KB-V1 cytotox inactive and HT1080NT lethal 15%.
For CCOc1ccc(CN(C)CC(=O)Nc2cccc(C)c2)cc1OC the results were DT40 TDP1 no CPT 9.2µM*, KB-3-1 cytotox inactive, HT1080 IDH1KD tx -13%, TDP1 cell CPT 21µM*, KB-V1 cytotox inconclusive and HT1080NT lethal -10%.
COc1cccc(N2CCN(S(=O)(=O)c3ccc(-c4cc(C(F)(F)F)on4)s3)CC2)c1 was read as DT40 TDP1 no CPT -17% and TDP1 cell CPT -11%.
`c1ccc(CN2CCN(C(c3ccccc3)c3nnnn3Cc3ccccc3)CC2)cc1` (centres undefined) gave DT40 TDP1 no CPT 18µM*, KB-3-1 cytotox inactive, HT1080 IDH1KD tx -7%, TDP1 cell CPT inconclusive, KB-V1 cytotox inconclusive and HT1080NT lethal -1%.
Cc1cc(C(=O)OCC(=O)NCc2ccco2)c(C)n1-c1ccc(F)cc1 was read as DT40 TDP1 no CPT 0.82µM*, KB-3-1 cytotox inconclusive, HT1080 IDH1KD tx inconclusive, TDP1 cell CPT 0.65µM*, KB-V1 cytotox 1.3µM* and HT1080NT lethal inconclusive.
For CCc1c(C)sc2c1CCN(C(=O)Nc1cc(C)ccc1C)C2c1ccc(OC)cc1 (centres undefined) the results were DT40 TDP1 no CPT 26µM*, KB-3-1 cytotox inactive, TDP1 cell CPT inconclusive and KB-V1 cytotox inactive.
CCC1=C(OC(=O)N(CC)CC)N2C(=O)OC(=NCC3CC3)[C@]2(Cc2ccccc2)[C@H]2C1=CC[C@H]1C(=O)N(CC)C(=O)[C@H]12 was read as DT40 TDP1 no CPT 21µM*, KB-3-1 cytotox inactive, HT1080 IDH1KD tx inconclusive, TDP1 cell CPT 16µM*, KB-V1 cytotox inactive and HT1080NT lethal inconclusive.
`CC1(C(=O)NS(=O)(=O)c2cccs2)CCN1C(=O)c1ccccc1` (centres undefined) gave DT40 TDP1 no CPT 15%, KB-3-1 cytotox inactive, HT1080 IDH1KD tx 22%, TDP1 cell CPT 15%, KB-V1 cytotox inactive and HT1080NT lethal 17%.
Cc1cc(C)cc(NC(=O)CCn2cnc3ccccc3c2=O)c1 was read as DT40 TDP1 no CPT -4%, KB-3-1 cytotox inactive, TDP1 cell CPT -7% and KB-V1 cytotox inactive.
Screening Cc1cccc(-n2c(SCC(=O)Nc3ccc(C)c(C)c3)nc3n[nH]c(C)c3c2=N)c1 returned DT40 TDP1 no CPT 7.3µM* and TDP1 cell CPT 10µM*.
Cc1cc(C)cc(C(=O)Nc2ccc(NC(=O)c3cccs3)cc2)c1 was read as DT40 TDP1 no CPT inconclusive, KB-3-1 cytotox inactive, HT1080 IDH1KD tx inconclusive, TDP1 cell CPT inconclusive, KB-V1 cytotox inconclusive and HT1080NT lethal inconclusive.
Screening Cc1cc2nc(C3CCN(Cc4nnnn4Cc4cccs4)CC3)[nH]c2cc1C returned DT40 TDP1 no CPT 6.3µM*, KB-3-1 cytotox inconclusive, HT1080 IDH1KD tx 1.3µM*, TDP1 cell CPT 3.5µM*, KB-V1 cytotox inactive and HT1080NT lethal inconclusive.
`COc1ccc(/C=C2\N=C3CCCCCN3C2=O)cc1` gave DT40 TDP1 no CPT -5%, KB-3-1 cytotox inactive, HT1080 IDH1KD tx 16%, TDP1 cell CPT 5%, KB-V1 cytotox inactive and HT1080NT lethal -2%.
Screening O=S1(=O)CCO[C@H]2CCCC[C@@H]2N1Cc1ccccc1Br returned DT40 TDP1 no CPT inconclusive, KB-3-1 cytotox inactive, TDP1 cell CPT inconclusive and KB-V1 cytotox inconclusive.
Screening CCCCn1nnnc1C(c1ccccc1)N1CCN(C(C)=O)CC1 (centres undefined) returned DT40 TDP1 no CPT 4%, KB-3-1 cytotox inactive, HT1080 IDH1KD tx 1%, TDP1 cell CPT -2%, KB-V1 cytotox inactive and HT1080NT lethal 21%.
Screening Cc1ccc(Cn2c(CCNc3nc(-c4ccc(C)cc4)cs3)nc3cc(C(=O)NCCCO)ccc32)cc1 returned DT40 TDP1 no CPT 15µM*, KB-3-1 cytotox inactive, HT1080 IDH1KD tx -25%, TDP1 cell CPT 21µM*, KB-V1 cytotox inactive and HT1080NT lethal -17%.
COc1ncc2ncc(=O)n(CCC#N)c2n1 was read as DT40 TDP1 no CPT -9% and TDP1 cell CPT -7%.
`CCOC(=O)C1=C(Cc2ccc(OC)cc2)C(=O)c2ccccc2C1=O` gave DT40 TDP1 no CPT 8.2µM*, KB-3-1 cytotox inactive, HT1080 IDH1KD tx 7.9µM*, TDP1 cell CPT 4.6µM*, KB-V1 cytotox inactive and HT1080NT lethal 10µM*.
Screening O=C(O)c1ccccc1/C=N/Nc1ccc(S(=O)(=O)N2CCCC2)cc1[N+](=O)[O-] returned DT40 TDP1 no CPT 4%, KB-3-1 cytotox inconclusive, HT1080 IDH1KD tx inconclusive, TDP1 cell CPT 3%, KB-V1 cytotox inconclusive and HT1080NT lethal 13µM*.
CCN(CC)S(=O)(=O)c1ccc(N2CCOCC2)c(NC(=O)c2ccc3c(c2)OCCO3)c1 was read as DT40 TDP1 no CPT 21µM*, KB-3-1 cytotox inactive, HT1080 IDH1KD tx 0%, TDP1 cell CPT 16µM*, KB-V1 cytotox inactive and HT1080NT lethal 2%.
For NC(=O)CCCSc1nc2ccccc2[nH]1 the results were DT40 TDP1 no CPT 18%, KB-3-1 cytotox inactive, HT1080 IDH1KD tx 0%, TDP1 cell CPT -18%, KB-V1 cytotox inactive and HT1080NT lethal -11%.
Screening CCCCOc1ccc(C2=NC(c3cccs3)=Nc3ccc(CC)cc3N2)cc1 returned DT40 TDP1 no CPT inconclusive, KB-3-1 cytotox inactive, TDP1 cell CPT 21µM* and KB-V1 cytotox inactive.
